Source: PubChem BioAssay (Broad Institute)
The full list was thinned out, with hits kept by preference.
DENV2 CPE = DENV2-induced cell death inhibition; DENV2-infected cells, cytopathic effect rescue, plate reader; CPE inhibition, % at 9.99 µM; actives 1.7% (n = 350,000); in the data active = CPE inhibition above about 20%, passing the limit was not always enough; tested in BHK-21 cells
N-glyco inh = blocks N-linked glycosylation in D54 reporter cells; reporter increase, % at 12.5 µM; AID 588692; D54 ERlucT glycosylation luciferase reporter, 24 h; percent of 100 nM tunicamycin response; actives 0.23% (n = 360,000);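 active = mean luciferase reporter signal, scaled so untreated is 0 and the glycosylation-blocking control 100, at or above a set limit in every replicate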;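 note: luciferase carries N-glycosylation sites so blocking glycosylation raises the light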
Rtt109 Vps75 = inhibitors of Candida albicans Rtt109/Vps75 histone acetyltransferase; Q5AAJ8; purified Rtt109/Vps75, ThioGlo CoA-SH fluorescence, 4 h; inhibition, % at 34.9 µM; actives 0.16% (n = 330,000); AID 540336;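 active = inhibition of at least 50% in every replicate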
Target sequence (Q5AAJ8 whole entry, looked up): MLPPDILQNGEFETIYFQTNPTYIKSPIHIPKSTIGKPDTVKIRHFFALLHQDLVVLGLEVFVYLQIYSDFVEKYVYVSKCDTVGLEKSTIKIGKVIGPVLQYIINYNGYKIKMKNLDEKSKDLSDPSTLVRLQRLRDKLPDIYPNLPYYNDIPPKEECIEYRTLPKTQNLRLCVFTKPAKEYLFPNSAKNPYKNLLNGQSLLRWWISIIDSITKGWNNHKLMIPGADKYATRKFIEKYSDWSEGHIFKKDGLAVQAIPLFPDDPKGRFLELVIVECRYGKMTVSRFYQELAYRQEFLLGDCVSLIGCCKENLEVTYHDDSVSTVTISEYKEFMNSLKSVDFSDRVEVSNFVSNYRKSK
PglD inh = inhibitors of Campylobacter jejuni PglD acetyltransferase. purified PglD enzyme, DTNB colorimetric CoA detection. inhibition, % at 12.5 µM. actives 0.098% (n = 360,000); in the data active = inhibition above about 16%, passing the limit was not always enough
Each line names hits and unclear results; the compound was inactive in the other large screens.

CCCNC(=O)N(C)C[C@@H]1Oc2cc(C#CCC(C)C)ccc2S(=O)(=O)N([C@@H](C)CO)C[C@H]1C	DENV2 CPE 35.7 (no result: N-glyco inh, Rtt109 Vps75)
COc1ccc(CNC(=O)C[C@H]2CC[C@H](NC(=O)Nc3ccc4c(c3)OCO4)[C@@H](CO)O2)cc1	none (no result: N-glyco inh, Rtt109 Vps75)
O=C(c1cc2c(c(-c3cccc(Br)c3)n1)[C@H](CCO)NC2)N1CCCCC1	DENV2 CPE 35 (no result: N-glyco inh, Rtt109 Vps75, PglD inh)
CCCC#Cc1ccc2c(c1)O[C@@H](CN(C)C(=O)c1cnccn1)[C@H](C)CN([C@H](C)CO)S2(=O)=O	none (no result: N-glyco inh, Rtt109 Vps75)
C[C@H]1CN([C@@H](C)CO)C(=O)c2cc(C#Cc3cccnc3)cnc2O[C@@H]1CN(C)C(=O)CN(C)C	none (no result: N-glyco inh, Rtt109 Vps75)
CC1(C)C[C@H]2C3=CCC4[C@@]5(C)CC[C@H](O)[C@](C)(CO)C5CC[C@@]4(C)[C@]3(C)C[C@H]3O[C@@H]1[C@H](O)[C@]32CO (stereo partly drawn)	DENV2 CPE 41
CC1CCN(c2nc(CN3CCCCC3)nc3scc(-c4ccccc4)c23)CC1	Rtt109 Vps75 61.0 (no result: DENV2 CPE)
CC(C)C[C@H](NC(=O)c1nc[nH]c1C(=O)N1CCC(C)CC1)C(=O)OC(C)(C)C	DENV2 CPE 82
O=C(c1ccccc1)N1CC[C@@H]2[C@H]1c1cc(-c3ccc(F)cc3)ccc1N[C@@H]2CO	DENV2 CPE 29 (no result: N-glyco inh, Rtt109 Vps75)
CC(C)c1ccc(NC(=O)Nc2nc(C(N)CCc3ccccc3)cs2)cc1 (stereo not drawn)	DENV2 CPE 37 (no result: Rtt109 Vps75)
CCCNc1nc2ccccc2n2c(C)nnc12	N-glyco inh 40.1
COc1ccc(NC(=O)N[C@@H]2CC[C@H](CCn3cc(-c4ccccn4)nn3)O[C@@H]2CO)cc1	none (no result: N-glyco inh, Rtt109 Vps75)
CO[C@H]1CN(C)C(=O)c2cc(NC(C)=O)ccc2OC[C@H](C)N(C(=O)CC2CC2)C[C@@H]1C	DENV2 CPE 36 (no result: N-glyco inh, Rtt109 Vps75)
O=C(Nc1cccc(C(F)(F)F)c1)OCCN1CCN(Cc2ccccc2)CCC1=O	DENV2 CPE 70
COc1cccc(NC(=O)N(C)C[C@H]2Oc3cc(-c4ccccc4F)ccc3S(=O)(=O)N([C@H](C)CO)C[C@@H]2C)c1	none (no result: N-glyco inh, Rtt109 Vps75)
CC(C)NC(=O)Nc1ccc2c(c1)CC(=O)N([C@@H](C)CO)C[C@@H](C)[C@@H](CN(C)C(=O)Nc1ccccc1)O2	none (no result: N-glyco inh, Rtt109 Vps75)
CC(C)[C@H](C)NC(=O)N(C)C[C@@H]1OCc2ccccc2-c2ccccc2C(=O)N([C@@H](C)CO)C[C@@H]1C	none (no result: N-glyco inh, Rtt109 Vps75)
Cc1ccc2nc(Cl)c(C3CC(c4ccco4)=NN3C(=O)CCCC(=O)O)cc2c1 (stereo not drawn)	none (no result: PglD inh)
O=c1[nH]c2ccccc2c2oc(CCl)nc12	Rtt109 Vps75 77.8 (no result: PglD inh)
CO[C@@H]1CC[C@@H]2CCOc3c(C#N)cccc3C(=O)N(C)[C@@H](C)C(=O)N(C)C[C@H]1O2	none (no result: N-glyco inh, Rtt109 Vps75)
CC(C)NC(=O)Nc1ccc2c(c1)C(=O)N([C@@H](C)CO)C[C@H](C)[C@@H](CN(C)Cc1ccc(C(=O)O)cc1)O2	none (no result: N-glyco inh, Rtt109 Vps75)
CC(C)(C)[S@](=O)N1Cc2cc(C(=O)N3CCCCC3)nc(-c3cccc(C4=CCCC4)c3)c2[C@@H]1CCO	DENV2 CPE 26 (no result: N-glyco inh, Rtt109 Vps75, PglD inh)
COc1ccc(N(CC(=O)NCCSc2ccccc2)S(=O)(=O)c2ccccc2)c(OC)c1	DENV2 CPE 88.5
CCC(=O)Nc1ccc2c(c1)OC[C@H](C)N(Cc1ccccn1)C[C@@H](C)[C@H](OC)CN(C)C2=O	DENV2 CPE 31.7 (no result: N-glyco inh, Rtt109 Vps75)
CC1(C(=O)NS(=O)(=O)c2cccc(Cl)c2)CCN1C(=O)COc1ccc(Cl)cc1 (stereo not drawn)	DENV2 CPE 86 (no result: Rtt109 Vps75)
CC(C)NC(=O)Nc1ccc2c(c1)C(=O)N([C@@H](C)CO)C[C@@H](C)[C@H](CN(C)Cc1ccc(C(=O)O)cc1)OCCCC[C@@H](C)O2	DENV2 CPE 22 (no result: N-glyco inh, Rtt109 Vps75)
COc1cccc([C@@H]2CC=C(C(=O)O)[C@H](c3ccccc3F)N2S(=O)(=O)c2ccc(C)cc2)c1	DENV2 CPE 21
COCCNC(=O)C(c1ccc(O)cc1)N(Cc1ccccc1)C(=O)CCC(=O)Nc1ccccn1 (stereo not drawn)	Rtt109 Vps75 58
C[C@H]1CN([C@@H](C)CO)C(=O)Cc2cc(NS(=O)(=O)c3cccs3)ccc2O[C@H]1CN(C)Cc1ccc(C(F)(F)F)cc1	none (no result: N-glyco inh, Rtt109 Vps75)
O=C(c1ccccn1)N1CC[C@@H]2[C@H]1c1cc(-c3ccc(F)cc3)ccc1N[C@@H]2CO	none (no result: N-glyco inh, Rtt109 Vps75)
O=C(Cc1ccccc1)N1CC(=O)N2[C@H](C1)[C@@H](c1ccc(C3=CCCC3)cc1)[C@@H]2CO	none (no result: N-glyco inh, Rtt109 Vps75, PglD inh)
CCCNC(=O)Nc1ccc2c(c1)C(=O)N(C)C[C@@H](OC)[C@H](C)CN(C(=O)C1CC1)[C@H](C)CO2	none (no result: N-glyco inh, Rtt109 Vps75)
Cc1noc(C)c1NC(=O)NCC[C@H]1CC[C@@H](NC(=O)c2ccccc2)[C@H](CO)O1	none (no result: N-glyco inh, Rtt109 Vps75)
C[C@@H]1CCCCO[C@H](CN(C)C)[C@H](C)CN([C@H](C)CO)C(=O)c2cc(NC(=O)Nc3cccc4ccccc34)ccc2O1	DENV2 CPE 74 (no result: N-glyco inh, Rtt109 Vps75)
